Test results reported in the supplement of paper PMC12819154, “High-throughput peptide-centric local stability assay extends protein–ligand identification to membrane proteins, tissues and bacteria” (Nature Structural & Molecular Biology, 2025).
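Further: lysate desalted by size exclusion to strip endogenous ATP, peptide intensities built from DIA-NN precursor signals, and peptides missing any value discarded before comparison.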

Sequence of UniProt P28630 (P28630 whole entry): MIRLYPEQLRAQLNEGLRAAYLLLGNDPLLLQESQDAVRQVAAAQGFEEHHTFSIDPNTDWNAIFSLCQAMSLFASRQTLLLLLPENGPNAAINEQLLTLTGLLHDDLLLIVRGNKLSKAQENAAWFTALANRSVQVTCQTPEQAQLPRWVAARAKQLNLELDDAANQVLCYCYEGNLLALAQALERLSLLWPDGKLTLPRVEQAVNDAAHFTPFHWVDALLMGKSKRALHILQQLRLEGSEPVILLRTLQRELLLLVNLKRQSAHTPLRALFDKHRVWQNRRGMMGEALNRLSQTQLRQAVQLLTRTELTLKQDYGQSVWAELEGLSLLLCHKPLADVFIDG
Sequence of UniProt P37595 (P37595 whole entry): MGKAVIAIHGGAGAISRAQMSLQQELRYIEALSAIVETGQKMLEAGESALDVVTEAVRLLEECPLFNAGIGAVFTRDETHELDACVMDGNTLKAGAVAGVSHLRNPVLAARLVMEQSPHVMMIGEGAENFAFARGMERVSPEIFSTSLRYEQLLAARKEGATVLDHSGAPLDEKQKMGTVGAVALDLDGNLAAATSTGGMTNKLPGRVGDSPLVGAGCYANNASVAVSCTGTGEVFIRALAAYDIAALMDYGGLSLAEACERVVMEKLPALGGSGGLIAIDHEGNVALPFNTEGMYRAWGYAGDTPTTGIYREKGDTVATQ
Sequence of UniProt P52129 (P52129 whole entry): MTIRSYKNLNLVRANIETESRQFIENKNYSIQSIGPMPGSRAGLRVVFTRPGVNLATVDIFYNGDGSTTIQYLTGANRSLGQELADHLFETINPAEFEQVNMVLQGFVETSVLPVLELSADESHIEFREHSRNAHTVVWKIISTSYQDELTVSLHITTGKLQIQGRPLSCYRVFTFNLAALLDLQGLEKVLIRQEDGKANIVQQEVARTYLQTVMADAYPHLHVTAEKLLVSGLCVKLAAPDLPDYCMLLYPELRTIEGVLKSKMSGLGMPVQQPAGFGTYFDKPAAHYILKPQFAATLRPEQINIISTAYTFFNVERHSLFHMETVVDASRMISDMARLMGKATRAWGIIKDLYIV
Sequence of UniProt P27830 (P27830 whole entry): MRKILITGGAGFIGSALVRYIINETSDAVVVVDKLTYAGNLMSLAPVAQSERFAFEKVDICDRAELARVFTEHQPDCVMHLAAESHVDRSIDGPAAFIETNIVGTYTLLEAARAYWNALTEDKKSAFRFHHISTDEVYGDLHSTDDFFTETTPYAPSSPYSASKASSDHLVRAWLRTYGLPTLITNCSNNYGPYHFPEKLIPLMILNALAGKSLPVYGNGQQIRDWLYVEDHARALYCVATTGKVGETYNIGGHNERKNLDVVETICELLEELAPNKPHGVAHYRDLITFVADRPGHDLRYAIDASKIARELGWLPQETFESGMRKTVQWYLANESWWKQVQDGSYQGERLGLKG
Sequence of UniProt P11868 (P11868 whole entry): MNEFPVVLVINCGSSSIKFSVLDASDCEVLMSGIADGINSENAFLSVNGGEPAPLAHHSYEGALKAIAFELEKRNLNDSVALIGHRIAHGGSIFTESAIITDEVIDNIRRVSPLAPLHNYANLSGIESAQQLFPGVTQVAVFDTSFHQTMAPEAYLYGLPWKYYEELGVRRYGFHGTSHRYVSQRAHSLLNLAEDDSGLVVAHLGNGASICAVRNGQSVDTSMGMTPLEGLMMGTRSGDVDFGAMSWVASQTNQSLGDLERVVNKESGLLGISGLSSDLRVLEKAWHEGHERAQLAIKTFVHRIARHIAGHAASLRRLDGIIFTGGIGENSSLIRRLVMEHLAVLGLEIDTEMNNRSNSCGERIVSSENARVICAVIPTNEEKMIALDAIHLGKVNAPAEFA
Sequence of UniProt P75821 (P75821 whole entry): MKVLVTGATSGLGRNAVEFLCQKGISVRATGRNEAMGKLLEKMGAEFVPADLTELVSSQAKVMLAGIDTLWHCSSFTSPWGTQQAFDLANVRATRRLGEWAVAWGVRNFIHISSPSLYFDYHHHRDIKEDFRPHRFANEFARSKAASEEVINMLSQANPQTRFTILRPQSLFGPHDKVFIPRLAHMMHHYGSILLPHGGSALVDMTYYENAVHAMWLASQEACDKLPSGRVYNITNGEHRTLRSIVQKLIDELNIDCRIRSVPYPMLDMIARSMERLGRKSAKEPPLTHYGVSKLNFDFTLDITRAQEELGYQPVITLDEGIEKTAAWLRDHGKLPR
Sequence of UniProt P31663 (P31663 whole entry): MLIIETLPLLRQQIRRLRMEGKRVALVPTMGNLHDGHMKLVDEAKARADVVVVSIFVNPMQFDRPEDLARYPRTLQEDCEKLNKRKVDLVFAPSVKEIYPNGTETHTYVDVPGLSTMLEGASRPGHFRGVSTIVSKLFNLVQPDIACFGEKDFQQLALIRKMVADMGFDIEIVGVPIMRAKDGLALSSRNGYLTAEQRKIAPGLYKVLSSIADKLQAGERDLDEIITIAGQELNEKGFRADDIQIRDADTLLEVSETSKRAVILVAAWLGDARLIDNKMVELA
Sequence of UniProt P15047 (P15047 whole entry): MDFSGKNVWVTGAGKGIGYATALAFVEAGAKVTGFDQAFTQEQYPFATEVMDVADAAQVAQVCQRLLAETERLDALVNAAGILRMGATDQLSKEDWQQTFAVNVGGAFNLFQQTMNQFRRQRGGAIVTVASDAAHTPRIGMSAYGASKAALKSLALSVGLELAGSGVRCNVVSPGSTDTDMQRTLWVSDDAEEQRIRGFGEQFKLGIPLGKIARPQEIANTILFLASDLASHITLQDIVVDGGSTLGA
Sequence of UniProt P11446 (P11446 whole entry): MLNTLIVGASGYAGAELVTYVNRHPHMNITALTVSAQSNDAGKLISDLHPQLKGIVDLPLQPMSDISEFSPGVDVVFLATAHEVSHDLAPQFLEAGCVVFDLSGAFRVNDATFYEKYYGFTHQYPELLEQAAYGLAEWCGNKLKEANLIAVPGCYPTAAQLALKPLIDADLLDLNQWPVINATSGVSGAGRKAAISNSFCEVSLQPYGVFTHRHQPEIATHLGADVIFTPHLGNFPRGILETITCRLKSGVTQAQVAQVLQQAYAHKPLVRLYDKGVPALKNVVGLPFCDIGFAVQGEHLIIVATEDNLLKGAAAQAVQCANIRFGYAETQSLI
Sequence of UniProt P0ACW6 (P0ACW6 whole entry): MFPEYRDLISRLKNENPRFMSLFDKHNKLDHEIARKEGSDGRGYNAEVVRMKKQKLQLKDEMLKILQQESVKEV
Sequence of UniProt P0AD57 (P0AD57 whole entry): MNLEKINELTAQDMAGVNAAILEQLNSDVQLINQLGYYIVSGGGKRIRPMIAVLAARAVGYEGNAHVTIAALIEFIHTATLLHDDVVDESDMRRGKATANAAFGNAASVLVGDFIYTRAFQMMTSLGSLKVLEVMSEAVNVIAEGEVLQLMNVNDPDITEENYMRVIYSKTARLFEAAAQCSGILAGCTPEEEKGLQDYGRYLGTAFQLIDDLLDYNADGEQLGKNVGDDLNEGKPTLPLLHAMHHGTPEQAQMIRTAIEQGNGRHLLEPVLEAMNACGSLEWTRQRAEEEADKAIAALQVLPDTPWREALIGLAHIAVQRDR

What follows are targets tested with Nc1ncnc2c1ncn2[C@@H]1O[C@H](COP(=O)(O)OP(=O)(O)OP(=O)(O)O)[C@@H](O)[C@H]1O [adenosine 5'-triphosphate] (assay: log2 fold change of tryptic peptide abundance, ligand vs vehicle (limited proteolysis) (log2 ratio); higher = more trypsin-susceptible (destabilized)). Details: ligand concentration: 5 mM; sample: E. coli desalted lysate; replicate design: treated before aliquoting.
Experimental: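 HT-PELSA: desalted E. coli K-12 BW25113 lysate (with 12 mM MgCl2) incubated with 5 mM ATP (pH 7) or water for 30 min at 25 C, then a 4 min trypsin pulse at 22 C. Peptides were quantified by DIA-MS (4 replicates). Value is the peptide log2 fold change (treated/control); negative = stabilized. Scale: negative = ligand-stabilized region.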
Work on “UniProt P11868 (peptide sequence: AWHEGHER, peptide start residue: 285)” yielded a log2 fold change of -1.02. Target “UniProt P52129 (peptide sequence: LQIQGRPLSCYR, peptide start residue: 161)” has a log2 fold change of 0.646. “UniProt P75821 (peptide sequence: DIKEDFRPHR, peptide start residue: 126)” gave a log2 fold change of -1.6. “UniProt P11446 (peptide sequence: GAAAQAVQCANIR, peptide start residue: 312)” gave a log2 fold change of -0.854. “UniProt P31663 (peptide sequence: VLSSIADKLQAGER, peptide start residue: 207)” gave a log2 fold change of -3.26. In the case of “UniProt P0ACW6 (peptide sequence: FMSLFDKHNK, peptide start residue: 19)”, the log2 fold change is reported as -0.425. “UniProt P28630 (peptide sequence: LSLLWPDGK, peptide start residue: 188)” gave a log2 fold change of -0.437. “UniProt P15047 (peptide sequence: IGMSAYGASK, peptide start residue: 139)” showed a log2 fold change of -1.47. Work on “UniProt P27830 (peptide sequence: ASSDHLVR, peptide start residue: 172)” yielded a log2 fold change of -0.668. For “UniProt P0AD57 (peptide sequence: QRAEEEADKAIAALQVLPDTPWR, peptide start residue: 286)”, the log2 fold change was 0.56. For “UniProt P37595 (peptide sequence: AQMSLQQELR, peptide start residue: 18)”, the log2 fold change was 0.693.
